Screen size: about 340,000 compounds; about 3,300 (0.97%) were called active. Not shown: some 9% with an inconclusive outcome. The call rests on the fitted dose curve; in most records, active means well fitted inhibition curve with a large enough effect; inconclusive means small, poorly fitted or top-dose-only effect, or effect the other way; inactive means flat fitted curve, though single readings scatter. The list shows a part of the results.
Test: qHTS Assay for Modulators of miRNAs and/or Inhibitors of miR-21; further: nearly all actives have a fitted effect of over 55% in size
Details: HeLa miR-21-FLuc reporter, luciferase luminescence, 48 h; actives lower the signal
How it was run: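 Luminescence from a firefly luciferase reporter carrying a miR-21 binding site downstream, stably expressed under a CMV promoter in HeLa cells that make miR-21 endogenously, reports miRNA modulation after 48 h compound exposure up to approximately 40uM final.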
Potency means the concentration at half of the fitted maximal effect.

Potency, active:
O=C(Nc1ccccc1[N+](=O)[O-])C1COc2ccccc2O1 (configuration not stated) 3.29 µM
CCOc1ccc2cc(C#N)c(SCC(=O)N3CCOCC3)nc2c1 1.17 µM
c1ccc2nc(-c3ccc(-n4ccnc4)cc3)ccc2c1 0.826 µM
CCOc1ccc(N=Nc2c(N)[nH][nH]c2=O)cc1 2.93 µM
C=CCn1c(C)nc2c(sc3nc4c(cc32)COC(C)(C)C4)c1=O 0.656 µM
S=C(NNC(=S)Nc1ccccc1)Nc1ccccc1 6.56 µM
O=c1c(-c2ccccc2)coc2cc(O)ccc12 1.85 µM
CCOc1cc(/C=C2\N=C3CCCCCN3C2=O)ccc1O 14.7 µM
O=C(c1cc(COc2ccc(F)cc2F)on1)N1C[C@H]2CC[C@H]1C2 13.1 µM
COc1ccc(NC(=O)c2ccco2)c([N+](=O)[O-])c1 7.36 µM
Fc1ccc(/C=N/Nc2ncnc3nc[nH]c23)cc1F 4.14 µM
Cc1ccc(-n2nc3cc(C)c(NC(=S)NC(=O)/C=C/c4ccco4)cc3n2)cc1 3.69 µM
Cc1ccc(C(=O)Cc2cc3ccccc3oc2=O)c(C)c1 2.07 µM
CCOC(=O)c1sc(=N)n(-c2ccc(OC)cc2)c1C 7.36 µM
C(#Cc1ccccc1)Cn1nnc2ccccc21 13.1 µM
CC(C)n1cnc2cc(NCc3ccco3)ccc21 11.7 µM
COc1cc(/C=N/OCC(=O)Nc2cc(C)cc(C)c2)ccc1OCc1ccc(Cl)cc1 2.93 µM
Cc1c(C(=O)NC2CCCCC2)oc2ccc(F)cc12 13.1 µM
Cc1cc(C)n2c(Br)c(CSc3nc4ccccc4s3)nc2n1 4.14 µM
Cc1[nH]c2ccccc2c1/C=N/Nc1cccc(C(=O)O)c1 7.36 µM
O=C(O)c1cccc(N/N=C/c2cccs2)c1 0.0826 µM
O=C(Nc1cc(F)c(Br)cc1F)c1ccc(Cl)cc1 3.29 µM
O=c1cc(-c2ccc(O)cc2)oc2ccccc12 7.36 µM
COc1cccc2cc(CC(=O)c3ccc(C)cc3C)c(=O)oc12 11.7 µM
N=c1cc(C2(O)CCCCC2)n2c(nc3ccccc32)s1 0.185 µM
CCCC(=O)N(CCN1CCOCC1)c1nc2cc(C)c(C)cc2s1 2.33 µM
Cc1ccc(N/C=C/C(=O)c2ccc(C)cc2)cc1 2.33 µM
COC(=O)c1ccc(N2CCC(C)CC2)c(N)c1 4.14 µM
COc1cccc(NC(=O)c2c(-c3ccc(C)cc3)nnc3ccccc23)c1 4.65 µM
C/C(CCc1ccc2c(c1)OCO2)=N\NC(=O)c1ccccc1 13.1 µM
O=C(NCCc1ccccc1)Nc1ccc(Cl)cc1 1.65 µM
O=C(O)c1cc(N/N=C/C=C/c2ccccc2[N+](=O)[O-])ccc1Cl 3.29 µM
CCCC(=O)Nc1sc2c(c1C#N)CCCCC2 2.93 µM
O=C(/C=C/c1ccc(-c2ccc(F)cc2)o1)N1CCCC1 5.85 µM
Cc1nn(CC(=O)Nc2ccccc2C(F)(F)F)c(=O)c2cccn12 16.5 µM
O=C(NCCN1CCOCC1)c1cc(-c2ccccc2)on1 18.5 µM
COc1ccc(-c2csc(N3C(=O)CNC3=S)n2)cc1 0.0585 µM
Cc1ccc2nc(-c3ccc(SCC(=O)Nc4nc(C)cs4)nc3)[nH]c2c1 1.47 µM
CC1(C)CC(=O)c2c(O)cc(OCc3ccc(Br)cc3)cc2O1 3.29 µM
CCCCc1ccc(NC(=O)C2CCCO2)cc1 (configuration not stated) 1.85 µM
CCOc1ccc(N2Nc3n[nH]c(N)c3N2)cc1 16.5 µM
Nc1c(Br)cc2oc(-c3ccccc3)nc2c1Br 2.07 µM
N/C(=N\NC(=O)Nc1ccccc1)c1ccccn1 2.61 µM
Cc1nc(NC(=O)C2CCCC2)sc1Cc1ccc2c(c1)OCO2 9.27 µM
COc1cccc(/C=C(/CC(=O)Nc2ccc(N3CCOCC3)cc2)c2nc3ccccc3s2)c1 16.5 µM
O=C(Nc1ccn(Cc2ccccc2)n1)c1n[nH]c([N+](=O)[O-])c1Cl 2.07 µM
COc1cc2ccccc2cc1C(=O)Nc1ccc(N2CCN(C)CC2)cc1 7.36 µM
Cc1ccc(COc2ccc(-c3nnco3)cc2)cc1 4.14 µM
Cc1ccc(Nc2cc(C)nc(-c3ccccc3)n2)cc1 7.36 µM
c1ccc(Cn2nc(-c3ccccc3)nc2-c2ccccc2)cc1 16.5 µM
CCC(=O)Nc1ccc2nc(C3CC3)n(Cc3ccc(C(C)(C)C)cc3)c(=O)c2c1 0.185 µM
FC(F)(F)c1ccnc(Oc2ccc(C3=NCCS3)cc2)c1 1.65 µM
Cc1c(/C=C/C(=O)c2ccccc2O)cnn1C 3.69 µM
Clc1ccccc1-c1nnc(-c2ccccc2Cl)o1 3.69 µM
COc1cccc(C2(O)CC(C(F)(F)F)=NN2C(=O)c2ccccn2)c1 (configuration not stated) 13.1 µM
CCn1c(C)nc2cc(C(=O)NNC(=S)Nc3ccccc3)ccc21 0.927 µM
O=C(NNC(=S)Nc1ccc(Br)cc1Cl)c1ccco1 3.29 µM
Nc1ccc2nc3c(=O)n(C4CCCCC4)c(=O)[nH]c3nc2c1 14.7 µM
Brc1ccc(-c2nnc(Cc3ccccc3)o2)cc1 13.1 µM
C/C(=N\NC(=O)c1cccc(N/N=C(\C)c2ccccc2)c1)c1ccccc1 14.7 µM
Nc1cccc(C(=O)OCC(=O)c2ccccc2)c1 7.36 µM
CC(=O)N1N=C(c2ccc(C)cc2)CC1c1ccco1 (configuration not stated) 16.5 µM
CCn1c(NCc2ccc3c(c2)OCO3)nc2ccccc21 16.5 µM
CSc1ccccc1NC(=O)c1cccc(S(=O)(=O)N2CCN(C)CC2)c1 14.7 µM
CCc1cc2c(=O)n(-c3ccccc3)cnc2s1 13.1 µM
Cc1c(C(=O)N(CCO)Cc2ccccc2)oc2c(F)cccc12 13.1 µM
O=C(Nc1ccc(Br)cc1)c1ccc2ncsc2c1 1.47 µM
O=C(Nc1ccc(-c2nc3ncccc3o2)cc1)c1ccco1 1.85 µM
O=c1c2ccccc2nc(SCc2nc3ccccc3s2)n1CCCO 11.7 µM
c1ccc(N2CCN(c3cnc4ccccc4n3)CC2)cc1 1.04 µM
O=C(Nc1cccc(O)c1)c1c(O)c2ccccc2[nH]c1=O 1.47 µM
Cc1cc(C(=O)N/N=C/c2ccccc2)c(C)o1 6.56 µM
Cc1cc(C=C2C(=O)c3ccccc3C2=O)c(C)n1-c1cccc(C(=O)O)c1 11.7 µM
O=C(COc1ccccc1F)N/N=C1\CCCc2ccccc21 3.29 µM
C=CCN1N=C(/C=C/c2ccc(C)cc2)CCC1=O 10.4 µM
COc1ccc(NC(=S)Nc2cc(C)[nH]n2)cc1Cl 18.5 µM
CCn1c(O)c(N=Nc2ccc3ccccc3n2)c2ccccc21 1.04 µM
Cc1ccc(C(=O)COC(=O)c2cccs2)cc1 3.29 µM
CN(Cc1ccsc1)C(=O)CCc1nnc(CCCc2ccccc2)o1 11.7 µM
CN1/C(=C\C(=O)c2cccc([N+](=O)[O-])c2)Sc2ccccc21 0.329 µM
C/C(=N\O)c1ccc(N2C(=O)C3CC=C(Cl)CC3C2=O)cc1 (configuration not stated) 3.29 µM
Cc1ccc2c(c1)c1ncnc(N3CCC4(CC3)OCCO4)c1n2C 7.36 µM
COc1cccc(NC(=O)C(=O)NCCc2ccc(F)cc2)c1 11.7 µM
CC(=O)c1sc(NC(=O)c2ccc(C)c(C)c2)nc1C 0.585 µM
CC1CC1c1ccc(/C=C(\C#N)C(=O)Nc2ccccc2Cl)o1 (configuration not stated) 14.7 µM
Cc1nc(NC(C)C)c2cnn(CCc3ccccc3)c2n1 14.7 µM
COC(=O)c1c(-c2cccnc2)csc1NC(=O)c1ccc2c(c1)OCO2 1.04 µM
Clc1ccc2nc(N3CCN(c4ccccc4)CC3)sc2c1 0.464 µM
Cc1ccccc1OCC1Cc2c(nc(N)c(C#N)c2N)O1 (configuration not stated) 14.7 µM
C/C(=N\Nc1nc(-c2ccccc2)cs1)c1cccs1 8.26 µM
Cc1cccc2nc(CSc3ccc(Cl)cc3)cn12 4.14 µM
Cc1ccc(S(=O)(=O)Oc2cccc(/C=N/Nc3ccc(C(=O)O)cc3)c2)cc1 13.1 µM
COc1ccc(Nc2oc(-c3ccccc3)nc2C#N)cc1 1.85 µM
Cn1ccc(NC(=O)Nc2ccc(Cl)cc2Cl)n1 3.69 µM
CC(/C=C/c1ccc(OCc2ccccc2)cc1)=N\O 2.07 µM
Cc1cc2nc(-c3cccc(NC(=O)COc4ccc(C(C)C)cc4)c3)oc2cc1C 0.369 µM
Cc1cc(C(=O)Nc2sc3c(c2C#N)CCC(C)C3)cs1 (configuration not stated) 0.736 µM
N/C(=N\OC(=O)c1cccc2ccccc12)c1ccncc1 16.5 µM
O=C(COC(=O)c1cc2ccccc2oc1=O)Nc1ccc(F)cc1F 6.56 µM
Fc1ccccc1Nc1nc2ccccc2n2nnnc12 16.5 µM
O=c1[nH]c2ccccc2nc1/C=C/c1ccccc1 2.33 µM
O=C(COc1ccc(Cl)cc1Cl)NCc1ccco1 16.5 µM
Cc1c(-c2nnc(SCC(=O)Nc3ccccc3F)o2)nnn1-c1ccc(F)cc1 2.93 µM
CC(=O)c1cccc(OCc2cc(C(=O)N3C[C@H]4CC[C@H]3C4)no2)c1 5.21 µM
O=C(O)C(=O)/C(=C\c1ccsc1)c1ccc2ccccc2n1 1.47 µM
CN1N=C(C(=O)Nc2ccc3c(c2)CCC3)CCC1=O 9.27 µM
COc1cc(Cl)ccc1OCc1cc(C(=O)N2C[C@H]3CC[C@H]2C3)no1 5.21 µM
